Results on 101 compounds are retold here after PubChem BioAssay AID1578 (Sanford-Burnham Center for Chemical Genomics, 2009).

SMILES strings stand for the structures. About 3,000 (1%) of roughly 290,000 compounds were called active. This excerpt belongs to a sample that is enriched for actives. A number with no mark means an inactive call. Cut-off read from the data, not from the text of the source: active = inhibition mostly above about 36% (no sharp cut-off); inactive = mostly below about 34%.

This experiment is described as follows: inhibition of NOD1-driven NF-kB reporter – cell-based, luminescence, uHTS, primary screen (AID 1578).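 Note: HEK-293T reporter cells stimulated with the NOD1 agonist gamma-tri-DAP.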 As to conditions: NOD1-driven NF-kB luciferase reporter cells, at 4 µM, hits give high values. (In a reporter assay the amount or activity of a reporter protein is the signal.)
By inhibition is commonly meant the change of the read-out against control, counted positive when it falls. For `O=C(Nc1cccc(-c2nnc(-c3ccccc3)o2)c1)C1CC1`, the inhibition is 2.9%.
The same measure for `O=C1CC(N2CCC(c3nc4ccccc4[nH]3)CC2)C(=O)N1Cc1ccccc1` (stereo unspecified): -24.3%; for `COc1ccc(Cn2cccc(NC(=O)Nc3ccc(F)cc3)c2=O)cc1`: 37.8%; for `COc1ccc(/C(C)=N/NC(=O)c2sccc2-n2cccc2)cc1`: -58.2%.
The figure for `CCS(=O)(=O)c1ccc2c(c1)N(S(C)(=O)=O)CC(C(=O)NCc1ccccc1OC)O2` (stereo unspecified) is 10.4%; for `COc1cc2c3nnc(-c4ccc(F)cc4)c-3cn(Cc3ccc(F)cc3)c2cc1OC` it is 108% (active).
The figure for `CCOC(=O)c1ccc(N=c2sc(C(=O)OC)cc(=O)n2Cc2ccc3c(c2)OCO3)cc1` is 22.1%; for `Cc1oc(-c2cccs2)nc1CS(=O)CC(=O)NCc1ccc2c(c1)OCO2` (stereo unspecified) it is 1.1%.
Regarding `Cc1cc(NC(=O)CSc2nc3ccsc3c(=O)n2CCCC(=O)NCCc2ccccc2)no1`, the inhibition is -20%.
For `COc1ccc(-c2cnnc(N/N=C/c3ccc(O)cc3)n2)cc1`, the inhibition is -15.9%.
With `C=CCn1c(SCc2cc(=O)n3cc(C)ccc3n2)nnc1-c1ccc(F)cc1`, the inhibition is -11.1%.
The figure for `N#C/C(=C(/O)c1ccc([N+](=O)[O-])s1)c1nc2ccccc2[nH]1` is 71.6% (active); for `COc1ccccc1S(=O)(=O)c1ccccc1[N+](=O)[O-]` it is -10.5%.
The same measure for `S=C(NCc1ccccc1)Nc1cccc2cnccc12`: 41.4%; for `O=C(CN1CCCCC1)N1c2ccccc2CCc2ccccc21`: 7.5%; for `COc1ccc(C(=O)NC(CC(=O)O)c2cc([N+](=O)[O-])ccc2Cl)c(SC)c1` (stereo unspecified): -14.4%.
The figure for `CC(=O)Nc1ccc(S(=O)(=O)N2CCC(C(=O)NCCC(=O)Nc3ccccc3)CC2)cc1` is -17.6%; for `O=C(c1ccccc1)c1cncc(Br)c1` it is -4.9%; for `CC(c1ccco1)N(C(=O)C12CC3CC(CC(C3)C1)C2)c1ccccn1` (stereo unspecified) it is 17.1%.
For the compound `O=C(Nc1cccc(-c2cnc3ccccc3n2)c1)c1ccccc1`, the inhibition was -0.8%.
For the compound `Cc1ccc(C(=O)/C=C/c2cc(Br)cc(Br)c2O)o1`, the inhibition was 89.5% (active).
The figure for `Cc1ccc(S(=O)(=O)c2nc(S(C)(=O)=O)sc2N2CCCC2)cc1` is -19.8%.
The figure for `CCN1CCN(Cc2ccc(NC(=O)c3ccc(C)c(NC(=O)c4cccc5[nH]ccc45)c3)cc2C(F)(F)F)CC1` is -0.1%; for `Cc1ccc(S(=O)(=O)NC(C)(C)CSc2ncccn2)cc1` it is -3.5%.
Turning to `CCCCCCCN1C=CC(=O)CC1`, the inhibition is 2%.
The figure for `COc1ccc(C(=O)/C=C/C(=O)N(CC(=O)NC2CCCCC2)Cc2ccccc2)c(O)c1` is 26%; for `Cc1ccc(Nc2nc(-c3cccs3)cs2)nc1` it is 46% (active); for `CCS(=O)(=O)n1nc(-c2ccccc2)nc1NCc1ccco1` it is -33.3%.
The same measure for `COc1ccc(C2c3cc(OC)c(OC)cc3CCN2C(=O)c2ccccc2)cc1OC` (stereo unspecified): -31.9%.
Consider `O=P(c1ccccc1)(c1ccccc1)C1CCCO1` (stereo unspecified), for which the inhibition is 4.7%.
Regarding `O=c1cc(C(F)(F)F)[nH]c2c(OC(F)(F)F)cccc12`, the inhibition is 15.5%.
The figure for `Cc1ccc(C(=O)Nc2nnc(S(=O)(=O)N3CCCCCC3)s2)cc1` is -23.3%; for `O=C(O)CCn1cc(/C=C/C(=O)c2ccc(Cl)cc2)c(-c2ccc(Br)cc2)n1` it is 52.9%; for `CN(Cc1ccccc1F)c1ncnc2sccc12` it is -28.7%.
The same measure for `Cc1cccc(Nc2n[nH]c(C)c2[N+](=O)[O-])c1`: -36.2%; for `Oc1cc2c(cc1CN1CCN(c3cccc(C(F)(F)F)c3)CC1)CCC2`: 19.7%.
The figure for `CCOC(=O)c1[nH]ncc1CN1CCCC(C(=O)c2ccc(OC)c(OC)c2)C1` (stereo unspecified) is 111% (active); for `O=C(Nc1ccc(C(=O)N2CCCC2)cc1)c1ccc(F)cc1Cl` it is -14%.
On to `FC(F)(F)c1cc(-c2ccccc2)nc(N2CCCCC2)n1`, for which the inhibition is 8.3%.
The figure for `O=C1/C(=C/c2ccc(F)cc2)CCC1C1CCCC1` (stereo unspecified) is -42.1%; for `COc1ccc(-c2cnc(N)nc2-c2ccc(OCc3ccccc3)cc2O)cc1` it is -0.9%; for `Cc1cc(C)c(C)c(/C=C(/C#N)C(N)=S)c1C` it is 14.2%.
With `O=C1Cc2ccccc2C(=O)N1c1ccc(F)cc1Cl`, the inhibition was -16.4%.
On to `O=C(COc1ccc(Cl)cc1Cl)NC(=S)N1CCCc2ccccc21`, for which the inhibition is 28.6%.
The same measure for `Fc1ccc(NC(=S)Nc2ccc(F)c(Cl)c2)cc1Cl`: 74.1% (active).
The figure for `Cc1ccccc1Oc1ncnc(N)c1[N+](=O)[O-]` is 4.6%; for `O=C(Nc1cn(-c2ccccc2)nc1-c1ccc(Cl)cc1)c1ccccc1` it is -1.1%.
The figure for `CCOc1ccc(NC(=O)CCSc2nnc(C)s2)cc1` is 7.9%.
Take `O=C(NC(=S)Nc1nc(-c2cccc([N+](=O)[O-])c2)cs1)c1cc(Cl)ccc1Cl`: the inhibition is 13.4%.
As for `COC(=O)c1c(C)oc(C)c1S(=O)(=O)NCc1ccc(OC)cc1`, the inhibition was -3.5%.
The same measure for `CN(C)C(=O)CSc1cccc2cccnc12`: 85.5%; for `COc1cccc(/C=N/NC(=O)CSc2cccc3cccnc23)c1`: 33.4% (active).
The same measure for `CC(C)NC(=O)CSc1nnc(-c2ccc3ncccc3c2)n1C`: -3.6%; for `COc1ccc(Cn2c3ccc(OC)cc3c3nc4ccccc4nc32)cc1`: -41.1%; for `Cc1cc(C(=O)OCC(=O)NC(C)C)c(C)o1`: -4%.
The same measure for `O=C(NCC1CCCO1)c1ccc(/C=N/O)nc1` (stereo unspecified): -26.9%.
For the compound `Cc1ccc(-c2nc3ccccc3n3nnnc23)cc1`, the inhibition was -53.8%.
For `Cc1ccc2sc(NNC(=O)c3cc(-c4cccs4)nc4ccccc34)nc2c1C`, the inhibition was -36.7%.
For `Cc1cccc(-n2cc(-c3ccccc3)c3c(N4CCOCC4)ncnc32)c1`, the inhibition was 56.2% (active).
`CC1(C)Cc2c(sc(NC(=O)c3ccccc3)c2C(=O)O)CO1`: the inhibition was -22.9%.
The figure for `Cc1ccc(S(=O)(=O)Nc2cccc(C(=O)Nc3cc(C)ccn3)c2)cc1` is -15.9%; for `C=CCNC(=O)COc1ccc(Oc2ccccc2)cc1` it is 52.1% (active).
The figure for `CCCCc1nc(NCCO)c(C#N)c2c1CCCC2` is -8.5%; for `Cc1cccc2nc(CSc3nc4[nH]ncc4c(=O)n3-c3cccc(Cl)c3)cc(=O)n12` it is 75.3% (active).
The same measure for `CCCCC(=O)N/N=C(/C)C1=C(C)C(C)(C)OC1=O`: -20.4%; for `COc1ccc(C2C(C(N)=O)=C(C)Nc3ncnn32)cc1` (stereo unspecified): -4.5%; for `Cc1nonc1NC(=O)CSc1nc(C23CC4CC(CC(C4)C2)C3)nc2ccccc12`: 2.5%.
As to `Cc1ccc(S(=O)(=O)N2c3ccccc3OCC2c2ccccc2)cc1` (stereo unspecified), the inhibition is -19.1%.
The same measure for `O=C(Nc1ccncc1)c1cccs1`: 37.2%.
In the case of `Cc1ccc(CNC(=O)CCS(=O)(=O)c2cc3c(cc2Cl)NC(=O)CO3)cc1`, the inhibition was -6.8%.
The figure for `O=c1cc(N2CCN(c3ccccc3)CC2)[nH]c(=O)n1-c1ccccc1` is -19.3%; for `NC1=NC(=O)/C(=C/c2cn(CCC(=O)O)nc2-c2ccc(Cl)cc2)S1` it is -34.5%; for `CCc1ccc(C(=O)COC(=O)C(CCSC)NC(=O)c2ccccc2)cc1` (stereo unspecified) it is 16.6%.
Regarding `O=C(N=C1SC2CS(=O)(=O)CC2N1c1ccc(OC(F)(F)F)cc1)C1CC1` (stereo unspecified), the inhibition was -27.3%.
The same measure for `N#Cc1ccc(C(=O)NCC2CCCCC2)cc1`: 0.9%.
The same measure for `CCOCCOC(=O)c1[nH]c2c(c1C)C(=O)CC(c1cc(OC)c(OC)c(OC)c1)C2` (stereo unspecified): 4.2%.
The same measure for `O=C1Nc2cccnc2N(C(=O)CCl)c2ccccc21`: 50.5% (active); for `NS(=O)(=O)c1ccc(CNC(=S)NCc2ccc(F)cc2)cc1`: 14.6%; for `CCc1c(C)nc2ncnn2c1NCCc1ccc(Cl)cc1`: 57.5% (active).
As to `CCOC(=O)N/N=C/c1c(C)nn(-c2ccccc2Cl)c1Cl`, the inhibition was -46.5%.
On to `CC(=O)N1c2ccc(S(=O)(=O)N3CCC(C(=O)Nc4cccc(C)c4)CC3)cc2CC1C` (stereo unspecified), for which the inhibition is -24.4%.
The same measure for `O=C1N/C(=N/O)S/C1=C/c1cccc([N+](=O)[O-])c1`: -24.9%.
The same measure for `O=C(COC(=O)CSCC(=O)N1CCCCC1)Nc1ccc(Cl)cc1`: 0%.
The same measure for `CCOc1cccc2sc(N(CCN(C)C)C(=O)CCS(=O)(=O)c3ccccc3)nc12`: -29%.
`C=CCn1c(SCCCc2ccccc2)nc2c1c(=O)[nH]c(=O)n2C`: the inhibition was -1.2%.
On to `COc1ccc(-c2cc3nc(C)cc(N)n3n2)cc1`, for which the inhibition was -3.5%.
Consider `COC(=O)CCC(=O)NNC(=O)C1CC1(c1ccccc1)c1ccccc1` (stereo unspecified), for which the inhibition was 0.4%.
Turning to `Cc1c(NC(=O)CC(=O)Nc2c(C)n(C)n(-c3ccccc3)c2=O)c(=O)n(-c2ccccc2)n1C`, the inhibition was 14.4%.
The same measure for `Cc1cccc(Nc2ncnc(N)c2[N+](=O)[O-])n1`: 28.6%; for `COc1ccc(CCNC(=O)c2ccc(-c3ccc([N+](=O)[O-])cc3Cl)o2)cc1OC`: 95.8% (active).
The same measure for `COc1ccc2nc(C)cc(SCC(=O)NNC(=O)COc3ccccc3)c2c1`: 9.9%; for `Fc1ccccc1CNc1ncnc2sccc12`: 25.2%.
As for `COc1ccc(CNC(=O)CN(C(=O)CCC(=O)Nc2ccccn2)c2ccc3c(c2)OCO3)cc1`, the inhibition was -19.9%.
The figure for `O=C(CCS(=O)(=O)c1ccccc1)Nc1ccc2c(c1)OCO2` is -59.3%; for `Cc1nnc(SCC(=O)NNC(=O)c2ccc(Br)cc2)n1C` it is -33.3%.
For `CN(Cc1cccnc1)C(=O)c1cc(COc2ccc3c(c2)CCCC3)on1`, the inhibition is -46.9%.
The figure for `Cc1ccc(S(=O)(=O)N2CCC(C(=O)NCCCN3CCCC3=O)CC2)cc1C` is -29.3%.
`c1ccc(OCCOCCN2CCOCC2)cc1`: the inhibition was 7.9%.
The figure for `CCc1c(C)nc(SCC(=O)N2CCCCC2CC)[nH]c1=O` (stereo unspecified) is -11.1%; for `COCCNC(=O)COc1ccc(Oc2ccccc2)cc1` it is -26.6%; for `O=c1ccc(-c2ccccc2)n[nH]1` it is -29%.
